These results are taken from PubChem BioAssay (NCATS).

Records with an inconclusive call do not appear. Active and inactive are the calls of the source. Calls come from the whole dose curve; as a rule, active = well fitted inhibition curve with a large enough effect; inconclusive = small, poorly fitted or top-dose-only effect; inactive = no such curve, though single readings can be large or run the other way.
Potency is the fitted concentration of half-maximal effect.

Chain of Tyrosine-protein kinase Yes (Homo sapiens) (P07947 whole entry, looked up): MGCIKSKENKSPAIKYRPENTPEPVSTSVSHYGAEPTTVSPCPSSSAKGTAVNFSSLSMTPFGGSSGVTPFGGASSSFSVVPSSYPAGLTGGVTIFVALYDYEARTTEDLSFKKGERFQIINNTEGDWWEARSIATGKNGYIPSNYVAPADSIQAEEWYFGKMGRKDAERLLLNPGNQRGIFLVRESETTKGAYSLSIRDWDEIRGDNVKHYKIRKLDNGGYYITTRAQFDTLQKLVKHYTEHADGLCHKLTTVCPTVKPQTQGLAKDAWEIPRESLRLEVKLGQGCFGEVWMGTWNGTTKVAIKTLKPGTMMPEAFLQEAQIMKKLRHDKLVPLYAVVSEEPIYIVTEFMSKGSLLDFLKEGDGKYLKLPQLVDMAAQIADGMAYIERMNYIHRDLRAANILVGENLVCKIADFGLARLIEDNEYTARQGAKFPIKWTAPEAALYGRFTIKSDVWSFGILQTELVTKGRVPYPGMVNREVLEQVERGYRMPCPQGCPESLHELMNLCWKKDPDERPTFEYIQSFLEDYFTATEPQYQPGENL

In the assay the target is Tyrosine-protein kinase Yes (Homo sapiens) (UniProt P07947). Put plainly: qHTS for small molecule inhibitors of Yes1 kinase: Primary Screen (AID 686947). Note: nearly all actives have a fitted effect of over 60% in size. Conditions: Yes1 kinase biochemical qHTS inhibition; series mostly up to 76.9 µM. From the text:
The Src family of non-receptor protein tyrosine kinases contains nine members, including Yes1, Src, Fyn, Lyn, and […]. These kinases have important roles in a variety of cellular functions, such as cell proliferation, survival, and differentiation. Src, the most well characterized member of this family, has been previously identified as a proto-oncogene. […] In melanoma, it has been shown that Yes1, and not other family members, such as Src, is functionally involved in the malignant phenotype. Additionally, a recent study examining the downregulation of Yes1 by shRNA found significant effects on cell survival/growth for basal-like and Her2-positive breast cancers. Despite the potential for Yes1 to be a target for the above-described cancers, there are very few reports on the identification of potent and selective inhibitors of Yes1 kinase. Antagonists of Yes1 would further elucidate Yes1 biology and help to confirm whether Yes1 is a viable target for therapeutic intervention in a variety of cancers.
A compound that inhibits Yes1 could be important for the treatment of various cancers in which Yes1 is highly expressed and can also be used as a tool compound to help further elucidate Yes1 biology. To that end, we have developed a sensitive HTS biochemical assay for Yes1 activity. This assay was screened against several small compound libraries to look for modulators of activity. Inhibition is the desired output for this assay.
NIH Molecular Libraries Probe Production Centers Network [MLPCN]
NIH Chemical Genomics Center [NCGC]
Two micoliter of Yes1 enzyme (columns 1-2, 5-48; Millipore, Billerica, MA) are dispensed into Greiner, white solid-bottom 1536-well assay plates; columns 3 and 4 receive buffer without Yes1 as a control for maximum inhibition. Compounds (23 nL) are then transferred via Kalypsys pin tool equipped with 1536-pin array (10 nL slotted pins, V&P Scientific, San Diego, CA). […] Following addition of compound and a 20 minute incubation, 1 uL of substrate (ATP and poly-E4Y from Sigma-Aldrich, St. Louis, MO) is added, and the biochemical reaction is allowed to progress for 60 minutes at room temperature. The production of ADP is then quantified by the ADP-Glo Kit (Promega, Madison, WI). First, 2 uL of the first kit reagent is added, and the reaction is incubated for 45 minutes; then, 4 uL of the second kit reagent are added and the reaction is incubated for 30 minutes at which time the luminescence is read on a Viewlux plate reader (Perkin-Elmer, Waltham, MA). The final concentration of reagents in the reaction are 4 nM Yes1, 0.1 mM ATP, 100 uM EGTA, 10 mM MgCl2, 0.3 mg/mL poly(E4Y), 50 mM Tris pH 7.5, 1 mM DTT, 150 mM NaCl, 0.01% Brij-35, and 5% glycerol. Data are normalized to DMSO-treated control columns with (maximum signal) and without (minimum signal) enzyme.
For `CC(Oc1cc(-n2cnc3ccc(OCC4CCN(C)CC4)cc32)sc1C(N)=O)c1ccccc1C(F)(F)F` (stereo not given), the Potency is 1.46 µM (active).
For `CNC(=O)c1sc(-n2cnc3cc(OC)c(OC)cc32)cc1OCc1ccccc1C(F)(F)F`, the Potency is 18.4 µM (active).
For `COc1cc(Nc2nccc(-c3cnn4ncccc34)n2)cc(OC)c1`, the Potency is 0.519 µM (active).
Consider `Cc1ccc(NC(=O)CC2CC2)cc1-c1ccc(C(=O)NCC2CC2)cc1`, for which the Potency result is “inactive”.
Take `Fc1ccc(-c2nn3ccccc3c2-c2ccncc2)cc1`: the Potency was 23.2 µM (active).
Consider `N#Cc1c(NC(=O)c2ccc(F)cc2)sc2c1CCCC2`, for which the Potency entry was “inactive”.
As for `CNC(=O)c1cncc(C=Cc2c(C)cccc2C)c1`, the Potency is 0.463 µM (active).
Consider `CCn1c(-c2nonc2N)nc2cncc(C(=O)NCCNC)c21`, for which the Potency was 1.3 µM (active).
To `CS(=O)(=O)CCNCc1ccc(-c2ccc3ncnc(Nc4ccc(OCc5ccccc5)c(Cl)c4)c3c2)o1` belongs 0.923 µM (active); to `O=C(Nc1n[nH]c2nc(-c3ccco3)c(Br)cc12)C1CC1`, 8.23 µM (active); to `CS(=O)(=O)CCNCc1ccc(-c2ccc3ncnc(Nc4ccc(OCc5ccccc5)c(Br)c4)c3c2)o1`, 2.32 µM (active).
On to `CS(=O)(=O)CCNCc1ccc(-c2ccc3ncnc(Nc4ccc(OCc5cccc(C(F)(F)F)c5)cc4)c3c2)o1`, for which the Potency is 6.54 µM (active).
To `O=C(Nc1ccc(Oc2ccc3nc(NC(=O)c4ccco4)[nH]c3c2)cc1)Nc1cc(C(F)(F)F)ccc1F` belongs 4.12 µM (active).
To `CCn1c(-c2nonc2N)nc2ccncc21` belongs “inactive”; to `CS(=O)(=O)Nc1ccc(-c2cc(-c3ccccc3)cc(C(N)=O)c2N)cc1`, 13 µM (active).
To `CCCN(CCS(C)(=O)=O)Cc1ccc(-c2ccc3ncnc(Nc4ccc(OCc5cccc(F)c5)c(Cl)c4)c3c2)o1` belongs 6.54 µM (active); to `COc1cccc(Nc2nccc(-c3cnn4ncccc34)n2)c1`, “inactive”; to `NS(=O)(=O)c1ccc(Nc2ncc(-c3ccccc3)o2)cc1`, “inactive”.
Turning to `Cc1cc(-c2ccccn2)cc(C)c1C=Cc1cncc(-c2nn[nH]n2)c1`, the Potency was 2.07 µM (active).
To `COc1cc2ncn(-c3cc(OCCc4ccccc4)c(C(N)=O)s3)c2cc1OC` belongs “inactive”; to `O=C(OC1CNC(C#Cc2cc3ncnc(Nc4ccc5c(ccn5Cc5cc(F)ccc5F)c4)c3s2)C1)N1CCOCC1` (stereo not given), 29.2 µM (active); to `FC(F)(F)c1cccc(Nc2nccc(-c3cnn4nc(-c5ccccc5)ccc34)n2)c1`, 14.6 µM (active).
Regarding `COc1cc(Nc2ncc(-c3ccccc3)o2)cc(OC)c1OC`, the Potency was 0.328 µM (active).
Consider `NS(=O)(=O)c1ccc(N=Nc2c(O)[nH]c3ccc(C(=O)NCCCn4ccnc4)cc23)cc1`, for which the Potency is 2.6 µM (active).
To `O=C1NC(=O)C(c2ccccc2Cl)=C1Nc1cccc(O)c1` belongs 8.23 µM (active); to `CCc1cccc(CC)c1C=Cc1cncc(C(=O)NC)c1`, 26 µM (active); to `COC(=O)Nc1nc2ccc(Oc3ccc(NC(=O)Nc4cccc(Br)c4)cc3)cc2[nH]1`, “inactive”.
As to `NS(=O)(=O)c1ccc(N=Nc2c(O)[nH]c3ccc(-c4cnco4)cc23)cc1`, the Potency entry was “inactive”.
As for `CC1=C(C(=O)Nc2ccc3[nH]ncc3c2)C(c2ccc(F)cc2)NC(=O)N1` (stereo not given), the Potency is 26 µM (active).
`Fc1ccc(-c2cc(-c3cn[nH]c3-c3ccccn3)ccn2)cc1`: the Potency is 29.2 µM (active).
Turning to `COc1ccc(CNC(=O)c2ccc(-c3cc(-c4nnc(C)o4)ccc3C)cc2)cc1`, the Potency result was “inactive”.
To `CS(=O)(=O)CCNCc1nc(-c2ccc3ncnc(Nc4ccc(F)c(Cl)c4)c3c2)cs1` belongs 4.63 µM (active); to `CCCNc1cccc(-n2ncc3c(NN=Cc4ccncc4)ncnc32)c1`, 0.0328 µM (active); to `COc1cc(C=NNc2ncnc3c2cnn3Cc2ccccc2)ccc1O`, 0.116 µM (active).
As to `c1ccc(Cc2nc3ccc(Nc4ncnc5ccccc45)cc3[nH]2)cc1`, the Potency was 1.16 µM (active).
As for `CCOc1nccc2c1nc(-c1nonc1N)n2CC`, the Potency entry was “inactive”.
To `Nc1nc(-c2cccc(Cl)c2)c(-c2ccc3ncccc3n2)s1` belongs 1.16 µM (active); to `CNC(=O)c1ncccc1Nc1nc(Nc2cc3c(cc2OC)CCCN3C(=O)CN(C)C)nc2[nH]ccc12`, “inactive”.
In the case of `CCn1c(-c2nonc2N)nc2c(C#CC(C)(C)O)ncc(OC3CCNCC3)c21`, the Potency is 26 µM (active).
For the compound `FC(F)(F)c1cccc(-c2nn3ncccc3c2-c2ccnc(Nc3ccc4c(c3)OCCO4)n2)c1`, the Potency was 0.412 µM (active).
